Screening data from PubChem.
Sampled rows, rich in hits. Any-hit rate of the full collection: about 13%.
HCV inh – HCV inhibition; Huh7.5.1 HCVcc-Cre infection, luciferase reporter, 44 h; Potency, µM (doses to about 41.8 µM), actives largely listed as inhibitors; actives 3.4% (n = 340,000); AID 651820
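A cell-based infection assay in which seeded cells (1,000 per well) receive test compound after 4 h, are inoculated with HCVcc-Cre at approximately 0.5 moi, and are incubated 44 h before luminescence detection.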
Pf growth 48h – P. falciparum growth inhibition at 48 hours (one generation); P. falciparum luciferase growth in erythrocytes, 48 h; Potency, µM (series often up to 28.7 µM), usual class: inhibitors; actives 5.9% (n = 310,000); AID 504832
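Erythrocytes infected with P. falciparum carrying an integrated firefly luciferase reporter (2% hematocrit, 0.1% parasitemia final) were exposed to compounds in RPMI 1640 with 0.5% Albumax at 37 C, 5% CO2. Growth inhibition was scored as reduced luminescence.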
Pf growth 96h – P. falciparum growth inhibition at 96 hours | P. falciparum luciferase reporter growth, 96 h | Potency, µM (doses to about 28.7 µM), actives largely listed as inhibitors | actives 6.9% (n = 320,000)
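Two parasite generations (96 h, 37 C, 5% CO2) of compound exposure in infected erythrocytes (0.05% parasitemia, 2% hematocrit). Luciferase-reporter P. falciparum; decreased luminescence indicates inhibited growth, aimed at apicoplast-acting delayed death.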
HCMV antiviral – human cytomegalovirus inhibition; activity change, negative = inhibition, % at 57.5 µM; HFF cells, HCMV-luciferase reporter, 72 h; active compounds read low; AID 1259415; actives 4.5% (n = 410,000); in the data active means activity change below about -60%; inconclusive means no clear call, values can overlap the other calls; inactive means above about -39%
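Cell-based, HFFs, 1000 cells/well, 16 h 37C; cpds in DMSO + HCMV-luc, MOI 1 PFU/cell; 72 h 37C; OneGlo luminescence after 5 min RT; norm. to buffer vs Salinomycin 10uM.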
Large screens that a line does not name were inactive; ! = not confirmed by another sample. Unless noted, the call rests on the fitted dose curve; in most records, active means well fitted inhibition curve with a large enough effect; inconclusive means small, poorly fitted or top-dose-only effect, or another doubt; inactive means no such curve, though single readings can be large or run the other way.

Cc1ccccc1-c1noc(-c2ccc(N3CCN(C)CC3)c([N+](=O)[O-])c2)n1	HCMV antiviral -75 (no result: HCV inh, Pf growth 48h, Pf growth 96h)
O=C(NC1CCCCC1)c1ccc(COc2ccccc2)o1	HCV inh inconclusive, Pf growth 48h inconclusive
O=[N+]([O-])c1ccc2[nH]c3nc4ccccc4nc3c2c1	none
O=C(OCc1ccccc1Cl)c1ccc(-c2nnn(Cc3ccccc3Cl)n2)cc1	none (no result: HCV inh, Pf growth 48h, Pf growth 96h)
Cc1ccc(CCNC(=O)CN(c2ccc(C(C)C)cc2)S(=O)(=O)c2c(C)nn(C)c2C)cc1	none (no result: HCV inh, Pf growth 48h, Pf growth 96h)
CCc1nc2c(OCc3cccc(Cl)c3)cccn2c1N(C)C(=O)c1ccc(C)cc1	none (no result: HCV inh, Pf growth 48h, Pf growth 96h)
CC(C)CNc1cccc2c1S(=O)(=O)N[C@@H](CC(C)C)CO2	none (no result: HCV inh, Pf growth 48h, Pf growth 96h)
COc1ccc(CCNC(=O)COc2ccc(S(=O)(=O)NC3CCCCC3)cc2Cl)cc1	HCV inh inconclusive, Pf growth 48h 13µM, Pf growth 96h inconclusive, HCMV antiviral inconclusive
COc1cc(OC)cc(C(=O)N/N=C/c2ccc(OC)c(COc3ccc4ccccc4c3)c2)c1	Pf growth 96h inconclusive
CC1(C)Cc2nc(N3CCCC3)c(C#N)cc2CO1	Pf growth 96h inconclusive
O=C1Nc2cc(C(=O)N3CCOCC3)ccc2S/C1=C\c1ccccc1	Pf growth 48h inconclusive, HCMV antiviral inconclusive
O=C(OCc1ccc([N+](=O)[O-])cc1)c1cc(S(=O)(=O)N2CCCCC2)ccc1N1CCOCC1	HCV inh inconclusive, Pf growth 48h inconclusive, Pf growth 96h 10.4µM, HCMV antiviral inconclusive
CCOc1ccc(S(=O)(=O)N2CCCCC2)cc1NC(=O)CN1C(=O)NC(CC)(c2ccccc2)C1=O (stereo unspecified)	HCV inh inconclusive, Pf growth 48h 4.7µM, Pf growth 96h 12µM
OC(CNCCc1ccc(Cl)cc1)COc1ccc2ccccc2c1 (stereo unspecified)	HCV inh inconclusive
CC(C)(C)OC(=O)N1CCC(c2c(C(=O)NCCN3CCOCC3)cnn2-c2ccc(F)cc2F)CC1	none (no result: HCV inh, Pf growth 48h, Pf growth 96h)
COCCn1c(-c2ccc(OC(F)(F)C(F)C(F)(F)F)cc2)nc2c1c(=O)[nH]c(=O)n2CC(C)C (stereo unspecified)	Pf growth 96h 6.6µM (no result: Pf growth 48h)
Cc1ccccc1-c1ccc(/C=C2/SC(N3CCOCC3)=NC2=O)o1	HCV inh inconclusive, Pf growth 48h 10µM, Pf growth 96h inconclusive
COC(=O)c1cnn2c3c(c(C)nc12)CCCC3	Pf growth 96h 0.928µM
Cn1c(=O)n(CCc2ccccc2)c(=O)c2c1nc1n2CCN1Cc1ccco1	HCV inh inconclusive, Pf growth 48h 8.3µM, Pf growth 96h 5.2µM
COc1cc(/C=C/C(=O)CC(=O)/C=C/c2ccc(O)c(OC)c2)ccc1O	HCV inh inconclusive, Pf growth 48h inconclusive, Pf growth 96h inconclusive
COc1cc2c(cc1OC)C(c1ccccc1)=NCC2	Pf growth 96h inconclusive
Cc1ccc(CNC(=O)c2nn(C)c3c2CSc2ccc(C)cc2-3)cc1	none (no result: HCV inh, Pf growth 48h, Pf growth 96h)
CCCC(C(=O)NC(C)(C)C)N(CCN1CCOCC1)C(=O)CNS(=O)(=O)c1ccccc1 (stereo unspecified)	none
CC1(C)S[C@@H]2[C@H](NC(=O)[C@H](N)c3ccccc3)C(=O)N2[C@H]1C(=O)O	HCMV antiviral -60.3!
Cc1nn(-c2ccccc2)c2c1N(CCCC(=O)NC(C)c1ccccc1)C(=O)CS2 (stereo unspecified)	none (no result: HCV inh, Pf growth 48h, Pf growth 96h)
CC1(C(=O)N/N=C/c2ccccc2)CC1(Br)Br (stereo unspecified)	Pf growth 96h inconclusive
COc1ccccc1-c1nc2c(c(SCc3ccc(F)cc3Cl)n1)Cc1c(CO)cnc(C)c1O2	none (no result: HCV inh, Pf growth 48h, Pf growth 96h)
COc1ccc(C2c3cccn3CCN2S(=O)(=O)c2ccccc2[N+](=O)[O-])cc1OC (stereo unspecified)	none (no result: HCV inh, Pf growth 48h, Pf growth 96h)
N#C/C(=C(/O)COC(=O)CCC1CCCCC1)c1nc2ccccc2[nH]1	HCMV antiviral -68.8 (no result: Pf growth 96h)
CCCC(C)NC(=O)c1ccc2[nH]c3c(c2c1)CC(C)CC3 (stereo unspecified)	HCV inh inconclusive, Pf growth 48h 4.7µM, Pf growth 96h 3.3µM
CCCC12CN(C(=O)c3ccc([N+](=O)[O-])cc3)CC(C)(CN(C(=O)c3ccc([N+](=O)[O-])cc3)C1)C2=O	HCV inh inconclusive, Pf growth 48h 11.7µM, Pf growth 96h 10.4µM
CCCCOc1ccccc1NC(=O)c1scc2c1OCCO2	HCV inh 13µM, Pf growth 48h inconclusive, Pf growth 96h inconclusive
NC(=O)N/N=C\c1cc(Br)ccc1O	none
CCCCCc1cc(=O)oc2c(C(CCN3CCN(c4ccccc4)CC3)c3ccc4c(c3)OCO4)c(OC)cc(OC)c12 (stereo unspecified)	HCV inh inconclusive, Pf growth 48h 7.4µM, Pf growth 96h 5.2µM
COc1cc2c(cc1OC)-c1cc(Nc3cccc(F)c3)nc(=O)n1CC2	Pf growth 48h inconclusive, Pf growth 96h 4.15µM
CCOC(=O)N1CCC(NC(=O)C2CCCCN2S(=O)(=O)c2ccc(F)cc2)CC1 (stereo unspecified)	Pf growth 96h 1.04µM (no result: Pf growth 48h)
Cn1nc(C(=O)NCc2ccc(Cl)cc2)c2c1-c1ccccc1S(=O)(=O)C2	Pf growth 48h inconclusive, HCMV antiviral -82.1
COC(=O)c1sc(N2C(=O)c3oc4ccc(C)cc4c(=O)c3C2c2ccc(OC)cc2)nc1C (stereo unspecified)	none (no result: HCV inh, Pf growth 48h, Pf growth 96h)
Cc1nn(CC(=O)N2CCC(C)CC2)c(=O)c2cc3sccc3n12	none (no result: HCV inh, Pf growth 48h, Pf growth 96h)
CCOc1cccc(CC(=O)N2CCc3c([nH]c4ccccc34)C2c2ccccc2)c1OCC (stereo unspecified)	none (no result: HCV inh, Pf growth 48h, Pf growth 96h)
CSc1ccccc1-c1n[nH]c(=S)o1	Pf growth 48h 13µM
Cc1ccc(COc2ccc(/C=N/NC(=O)c3nnn(-c4nonc4N)c3COc3ccc(F)cc3)cc2)cc1	Pf growth 48h inconclusive
CC(=O)c1ccc(OCc2cc(C(=O)N3CCN(c4ccccc4)CC3C)no2)cc1 (stereo unspecified)	HCV inh 22µM
CC(C)COc1ccc(Nc2ncnc3ccc(Br)cc23)cc1	none (no result: HCV inh, Pf growth 48h, Pf growth 96h)
CCOc1cccc(/C=N/NC(=O)c2cc(-c3cccn3C)n[nH]2)c1O	HCV inh 11.2µM, Pf growth 48h inconclusive, Pf growth 96h inconclusive
C[C@@H](C(=O)Nc1ccc2ccccc2c1)[C@H]1C[C@]1(C)[C@H](NC(=O)c1cccnc1)c1ccccc1	HCV inh inconclusive, Pf growth 48h 5.2µM, Pf growth 96h 5.2µM
CCO[C@@H]1OC(C(=O)N2CCN(Cc3ccccc3)CC2)=C[C@H](c2ccc(C(F)(F)F)cc2)[C@H]1CCCO	HCV inh inconclusive, Pf growth 48h inconclusive, Pf growth 96h 15µM
CCc1cccc(NC(=O)Cn2c(=O)n(-c3cccc(Cl)c3)c(=O)c3c2c2cc(C)ccc2n3C)c1	none (no result: HCV inh, Pf growth 48h, Pf growth 96h)
O=C(Nc1nc(-c2ccc(Br)cc2)ns1)c1ccc(F)cc1	none (no result: HCV inh, Pf growth 48h, Pf growth 96h)
CCNc1nc(OC)nc(Oc2ccc(=O)n(-c3ccccc3)n2)n1	Pf growth 48h 0.928µM
O=C(NCCc1ccccc1)c1c2c(nc3ccccc13)C(=O)N(C1CCCCC1)C2	none (no result: HCV inh, Pf growth 48h, Pf growth 96h)
O=C(C(=O)N1CCN(c2ccccc2)CC1)c1cn(CC(=O)N2CCCCCC2)c2ccccc12	HCV inh inconclusive, Pf growth 48h 9.28µM, Pf growth 96h inconclusive
COc1ccc(C(=O)/C=C/N(C)C)cc1OC	none
Cc1cc(/C=C2\NC(=O)NC2=O)c(C)n1-c1cccnc1	none
O=C(N/N=C/c1c(O)ccc2ccccc12)c1cccnc1	HCV inh 5.01µM, Pf growth 48h inconclusive, HCMV antiviral -97.8
